For assay [1] the following is noted: Ebola virus entry assay, green fluorescence channel.
For assay [2] the following is noted: Ebola virus entry assay, blue channel fluorescence.
The conditions of assay [3]: Ebola virus entry assay, ratio channel.
The conditions of assay [4]: Ebola virus entry assay, reporter ratio channel; Channel type: primary.

Unmarked numbers belong to inactive results. For part of these data: Potency and affinity values are given separately. The source made the active and inactive calls. How the calls were made is not given here.

As usually defined, the AC50 is the concentration at which the activity in the assay is half-maximal.
Wherever efficacy is given: 0% is about no effect.

`C[C@@H]1CN(CCCn2c3ccccc3c3ccccc32)C[C@H](C)N1`: the efficacy in assay [1] is -134%. Further, the AC50 in assay [2], in assay [3] and in assay [4] was 3.16 µM (active) in each case.
Take `O=C1NCCN1CCN1CCC(c2cn(-c3ccc(F)cc3)c3ccc(Cl)cc23)CC1`: the efficacy in assay [1] is -279%. Moreover, the values for the half-maximal activity concentration (AC50) in assay [2], in assay [3] and in assay [4] were 0.891 µM (active), 1 µM (active) and 1 µM (active), respectively.
With `CCCCCCCCCCCCCCCC[N+](C)(C)CCN(Cc1ccc(OC)cc1)c1ncccn1`, the efficacy in assay [1] is -93.3%. Also, the AC50 in assay [2] and in assay [4] was 39.8 µM (active) throughout. Besides, the outcome in assay [3] was inactive.
With `O=C(CN1CCN(Cc2ccc3c(c2)OCO3)CC1)N1c2ccccc2Sc2ccccc21`, in assay [1], the efficacy was 86.4%. Further, the values for the AC50 in assay [2], in assay [3] and in assay [4] were 39.8 µM (active), 25.1 µM (active) and 25.1 µM (active), respectively.
For `CCC(CN)=C(c1ccccc1)c1ccccc1`, the efficacy in assay [1] is 124%. The AC50 in assay [2], in assay [3] and in assay [4] was 17.8 µM (active) throughout.
`O=C(CCCN1CC=C(n2c(=O)[nH]c3ccccc32)CC1)c1ccc(F)cc1`: the efficacy in assay [1] was 51%. Moreover, the AC50 in assay [2], in assay [3] and in assay [4] was 17.8 µM (active) each time.
`C=C1c2cccc(O)c2C(O)=C2C(=O)[C@]3(O)C(O)=C(C(N)=O)C(=O)[C@@H](N(C)C)[C@@H]3[C@@H](O)[C@H]12`: the efficacy in assay [1] is 38.3%. For the same compound, the values for the AC50 in assay [2], in assay [3] and in assay [4] were 7.08 µM (active), 6.31 µM (active) and 6.31 µM (active), respectively.
With `CCO[C@@H]1O[C@H](C(COCc2ccccc2)OCc2ccccc2)[C@H](OCc2ccccc2)[C@H]1O` (stereo not given in full), the efficacy in assay [1] is 70%. Further, the AC50 in assay [2] was 31.6 µM (active); in assay [3], 15.8 µM (active); in assay [4] it was 15.8 µM (active).
As to `Clc1ccc(C(Cn2ccnc2)OCc2c(Cl)cccc2Cl)c(Cl)c1` (stereo not given), the efficacy in assay [1] was -112%. For the same compound, the AC50 in assay [2] was 14.1 µM (active); in assay [3] it was 8.91 µM (active); in assay [4] it was 8.91 µM (active).
`CN1CCC(OC(c2ccccc2)c2ccccc2)CC1`: the efficacy in assay [1] is 74.4%. For the same compound, the AC50 was 14.1 µM (active) in assay [2], 10 µM (active) in assay [3] and 10 µM (active) in assay [4].
On to `C=CCc1cc(OC)c(O)c(C(=O)NCCO)c1`, for which, in assay [1], the efficacy is -21.5%. The values for the AC50 in assay [2], in assay [3] and in assay [4] were 12.6 µM (active), 22.4 µM (active) and 22.4 µM (active), respectively.
Turning to `CCCCNc1ccc(C(=O)OCCN(CC)CC)cc1`, the efficacy in assay [1] is 87.1%. Further, the AC50 in assay [2] is 39.8 µM (active); in assay [3] it was 22.4 µM (active); in assay [4], 22.4 µM (active).
For the compound `O=C1NC2CCCCN2C12CCN(CCCN1c3ccccc3CCc3ccc(Cl)cc31)CC2` (stereo not given), the efficacy in assay [1] is -203%. Besides, the AC50 in assay [2] is 4.47 µM (active); in assay [3], 3.16 µM (active); in assay [4], 3.16 µM (active).
In the case of `COc1cc(N)c(Cl)cc1C(=O)NC1CCN(CCCOc2ccc(F)cc2)CC1OC` (stereo not given), the efficacy in assay [1] was 45%. The figures for the AC50 in assay [2], in assay [3] and in assay [4] were 25.1 µM (active), 15.8 µM (active) and 15.8 µM (active), respectively.
Turning to `CN(C)CCCOC1(Cc2ccccc2)CCCCCC1`, the efficacy in assay [1] is 64.1%. The AC50 in assay [2] was 17.8 µM (active); in assay [3] it was 14.1 µM (active); in assay [4], 14.1 µM (active).
On to `N[C@H](C(=O)O)[C@@H](O)c1ccc(O)c(O)c1`, for which the efficacy in assay [1] was 53.3%. The figures for the AC50 in assay [2], in assay [3] and in assay [4] were 22.4 µM (active), 20 µM (active) and 20 µM (active), respectively.
For `CCN(CCCc1ccccc1)CCCc1ccccc1`, in assay [1], the efficacy is 48.4%. The AC50 in assay [2] was 5.62 µM (active); in assay [3], 4.47 µM (active); in assay [4], 4.47 µM (active).
As to `C[C@@H]1C[C@H]2[C@@H]3CCC4=CC(=O)C=C[C@]4(C)[C@@]3(Cl)[C@@H](O)C[C@]2(C)[C@@]1(OC(=O)c1ccco1)C(=O)CCl`, the efficacy in assay [1] is 39.8%. For the same compound, the AC50 in assay [2] was 25.1 µM (active); in assay [3], 10 µM (active); in assay [4], 10 µM (active).
As to `CCN(CC)CCOC(=O)C(Cc1cccc2ccccc12)CC1CCCO1` (stereo not given), the efficacy in assay [1] is 78.5%. The AC50 was 12.6 µM (active) in assay [2], 11.2 µM (active) in assay [3] and 11.2 µM (active) in assay [4].
In the case of `CC(C(O)c1ccccc1)N(C)CCOC(c1ccccc1)c1ccccc1` (stereo not given), the efficacy in assay [1] was 65%. Besides, the AC50 was 3.16 µM (active) in assay [2], 2.82 µM (active) in assay [3] and 2.82 µM (active) in assay [4].
As for `CN(C)CCn1nnnc1SCC1=C(C(=O)O)N2C(=O)[C@@H](NC(=O)Cc3csc(N)n3)[C@H]2SC1`, in assay [1], the efficacy is 40.8%. The AC50 in assay [2] is 17.8 µM (active); in assay [3], 28.2 µM (active); in assay [4] it was 28.2 µM (active).
`CN(C)[C@@H]1C(=O)C(C(=O)NCN2CCCC2)=C(O)[C@@]2(O)C(=O)C3=C(O)c4c(O)cccc4[C@@](C)(O)C3C[C@@H]12` (stereo not given in full): in assay [1], the efficacy was 145%. Moreover, the AC50 in assay [2], in assay [3] and in assay [4] was 11.2 µM (active) each time.
On to `CN1C[C@H](C(=O)N[C@]2(C)O[C@@]3(O)[C@@H]4CCCN4C(=O)[C@H](Cc4ccccc4)N3C2=O)C[C@@H]2c3cccc4[nH]cc(c34)C[C@H]21`, for which the efficacy in assay [1] was 95.4%. The AC50 in assay [2] was 28.2 µM (active); in assay [3] it was 17.8 µM (active); in assay [4], 17.8 µM (active).
`Cc1cc(O)c(C(C)C)cc1Cl`: the efficacy in assay [1] was -25.5%. Also, the AC50 in assay [2] was 35.5 µM (active). The result in assay [3] and in assay [4] was inactive.
Regarding `CN(C)CCCN1c2ccccc2Sc2ccc(C(F)(F)F)cc21`, the efficacy in assay [1] is -67.9%. Further, the results for the AC50 in assay [2], in assay [3] and in assay [4] were 3.16 µM (active), 2.82 µM (active) and 2.82 µM (active), respectively.
For the compound `COc1ccc(-n2nc(CCC(=O)N(C)O)cc2-c2ccc(Cl)cc2)cc1`, the efficacy in assay [1] is 77.8%. Also, the figures for the AC50 in assay [2], in assay [3] and in assay [4] were 11.2 µM (active), 10 µM (active) and 10 µM (active), respectively.
In the case of `CCCCCCCCCCCCCCCC[n+]1ccccc1`, in assay [1], the efficacy is -209%. In addition, the AC50 is 20 µM (active) in assay [2], 14.1 µM (active) in assay [3] and 14.1 µM (active) in assay [4].
Regarding `Fc1ccc(C(c2ccc(F)cc2)N2CCN(C/C=C/c3ccccc3)CC2)cc1`, the efficacy in assay [1] is 37.6%. In addition, the AC50 in assay [2] is 12.6 µM (active); in assay [3], 11.2 µM (active); in assay [4], 11.2 µM (active).
For `C[n+]1cc2c3c(ccc2c2ccc4cc5c(cc4c21)OCO5)OCO3`, the efficacy in assay [1] was -149%. For the same compound, the AC50 in assay [2], in assay [3] and in assay [4] was 17.8 µM (active) in each case.
Regarding `O=C(Nc1ccc(Cl)cc1)Nc1ccc(Cl)c(C(F)(F)F)c1`, the efficacy in assay [1] is -174%. Moreover, the AC50 in assay [2] is 28.2 µM (active); in assay [3] it was 8.91 µM (active); in assay [4], 8.91 µM (active).
With `CC(C)C[C@@H]1[C@H](c2ccccc2)OC(=O)N1CCCN1CCCCCC1`, the efficacy in assay [1] was 64.2%. Further, the AC50 in assay [2] was 12.6 µM (active); in assay [3] it was 8.91 µM (active); in assay [4], 8.91 µM (active).
As to `CN1CCN(CCCN2c3ccccc3Sc3ccc(S(=O)(=O)N(C)C)cc32)CC1`, the efficacy in assay [1] is 146%. In addition, the AC50 was 2.51 µM (active) in assay [2], 2.24 µM (active) in assay [3] and 2.24 µM (active) in assay [4].
With `CN1CCN(C2=Nc3cc(F)ccc3Cc3ccccc32)CC1`, the efficacy in assay [1] is 49.4%. Besides, the AC50 is 22.4 µM (active) in assay [2], 31.6 µM (active) in assay [3] and 31.6 µM (active) in assay [4].
As to `C[C@]12CCC(=O)C=C1C=C[C@@H]1[C@@H]2CC[C@@]2(C)[C@H]1CC[C@@]21CCC(=O)O1`, the efficacy in assay [1] is 123%. Moreover, the AC50 in assay [2] and in assay [4] was 39.8 µM (active) throughout. Besides, in assay [3], the result was inactive.
On to `c1ccc(OCc2ccc(CCCN3CCOCC3)cc2)cc1`, for which the efficacy in assay [1] is 89.3%. For the same compound, the AC50 is 22.4 µM (active) in assay [2], 20 µM (active) in assay [3] and 20 µM (active) in assay [4].
Consider `O=C(OCC(O)CO)c1ccccc1Nc1ccnc2cc(Cl)ccc12` (stereo not given), for which the efficacy in assay [1] is 41.9%. The AC50 in assay [2] was 39.8 µM (active); in assay [3], 20 µM (active); in assay [4], 20 µM (active).
As for `Cc1cc(C2CCCCC2)n(O)c(=O)c1`, the efficacy in assay [1] was 53.2%. Moreover, the AC50 in assay [2] and in assay [4] was 39.8 µM (active) in each case. Further, the result in assay [3] was inactive.
As to `CCCOC(C(=O)OC1CCN(C)CC1)(c1ccccc1)c1ccccc1`, in assay [1], the efficacy was 30.9%. For the same compound, the half-maximal activity concentration (AC50) in assay [2] was 7.94 µM (active); in assay [3] it was 7.08 µM (active); in assay [4], 7.08 µM (active).
As to `CCCC(C(=O)OCCN(CC)CC)(c1ccccc1)c1ccccc1`, the efficacy in assay [1] was -182%. In addition, the AC50 is 3.16 µM (active) in assay [2], 2.24 µM (active) in assay [3] and 2.24 µM (active) in assay [4].
Regarding `COc1cc(C(=O)OCCCN2CCCN(CCCOC(=O)c3cc(OC)c(OC)c(OC)c3)CC2)cc(OC)c1OC`, the efficacy in assay [1] was 89.6%. In addition, the AC50 in assay [2] is 17.8 µM (active); in assay [3], 12.6 µM (active); in assay [4] it was 12.6 µM (active).
`CC(=O)c1ccc2c(c1)N(CCCN(C)C)c1ccccc1S2`: the efficacy in assay [1] is 87%. The AC50 in assay [2], in assay [3] and in assay [4] was 12.6 µM (active) each time.
As for `O=C(CCCN1CCC(O)(c2ccc(Br)cc2)CC1)c1ccc(F)cc1`, in assay [1], the efficacy was 36.8%. Besides, the AC50 was 7.94 µM (active) in assay [2], 5.62 µM (active) in assay [3] and 5.62 µM (active) in assay [4].
Consider `COc1cccc2c1C(=O)c1c(O)c3c(c(O)c1C2=O)C[C@@](O)(C(C)=O)C[C@@H]3O[C@H]1C[C@H](N)[C@H](O)[C@H](C)O1`, for which the efficacy in assay [1] was 54.5%. Besides, the AC50 in assay [2], in assay [3] and in assay [4] was 5.01 µM (active) throughout.
Turning to `Cc1c(C)c2c(c(C)c1OC(=O)CCC(=O)OCCO)CC[C@@](C)(CCC[C@H](C)CCC[C@H](C)CCCC(C)C)O2`, in assay [1], the efficacy is -73.4%. The AC50 in assay [2] and in assay [4] was 39.8 µM (active) throughout. Moreover, the result in assay [3] was inactive.
For `CCC(=O)O[C@]1(C(=O)CCl)[C@@H](C)C[C@H]2[C@@H]3CCC4=CC(=O)C=C[C@]4(C)[C@@]3(F)[C@@H](O)C[C@@]21C`, the efficacy in assay [1] was 88.5%. For the same compound, the AC50 in assay [2], in assay [3] and in assay [4] was 31.6 µM (active) in each case.

(Values after PubChem BioAssay (NCATS).)
